The results in this text go back to paper PMC4336329 (PLoS ONE, 2015).

In all, about 310,000 compounds went through this assay and about 14,000 (4.5%) showed an effect of 50% or more. Effects have a minus sign here. Shown is part of a subset that was picked to be rich in strong results.
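Note: peak tail current of the secondary pulse compared with the same well before compound.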

The target in this assay is human ether-à-go-go-related gene (hERG) potassium channel (human, UniProt Q12809). Kind of assay: primary screen, population patch clamp on CHO cells stably expressing hERG; higher = less effect of the substance.
human ether-à-go-go-related gene (hERG) potassium channel, sequence (Q12809 whole entry, looked up): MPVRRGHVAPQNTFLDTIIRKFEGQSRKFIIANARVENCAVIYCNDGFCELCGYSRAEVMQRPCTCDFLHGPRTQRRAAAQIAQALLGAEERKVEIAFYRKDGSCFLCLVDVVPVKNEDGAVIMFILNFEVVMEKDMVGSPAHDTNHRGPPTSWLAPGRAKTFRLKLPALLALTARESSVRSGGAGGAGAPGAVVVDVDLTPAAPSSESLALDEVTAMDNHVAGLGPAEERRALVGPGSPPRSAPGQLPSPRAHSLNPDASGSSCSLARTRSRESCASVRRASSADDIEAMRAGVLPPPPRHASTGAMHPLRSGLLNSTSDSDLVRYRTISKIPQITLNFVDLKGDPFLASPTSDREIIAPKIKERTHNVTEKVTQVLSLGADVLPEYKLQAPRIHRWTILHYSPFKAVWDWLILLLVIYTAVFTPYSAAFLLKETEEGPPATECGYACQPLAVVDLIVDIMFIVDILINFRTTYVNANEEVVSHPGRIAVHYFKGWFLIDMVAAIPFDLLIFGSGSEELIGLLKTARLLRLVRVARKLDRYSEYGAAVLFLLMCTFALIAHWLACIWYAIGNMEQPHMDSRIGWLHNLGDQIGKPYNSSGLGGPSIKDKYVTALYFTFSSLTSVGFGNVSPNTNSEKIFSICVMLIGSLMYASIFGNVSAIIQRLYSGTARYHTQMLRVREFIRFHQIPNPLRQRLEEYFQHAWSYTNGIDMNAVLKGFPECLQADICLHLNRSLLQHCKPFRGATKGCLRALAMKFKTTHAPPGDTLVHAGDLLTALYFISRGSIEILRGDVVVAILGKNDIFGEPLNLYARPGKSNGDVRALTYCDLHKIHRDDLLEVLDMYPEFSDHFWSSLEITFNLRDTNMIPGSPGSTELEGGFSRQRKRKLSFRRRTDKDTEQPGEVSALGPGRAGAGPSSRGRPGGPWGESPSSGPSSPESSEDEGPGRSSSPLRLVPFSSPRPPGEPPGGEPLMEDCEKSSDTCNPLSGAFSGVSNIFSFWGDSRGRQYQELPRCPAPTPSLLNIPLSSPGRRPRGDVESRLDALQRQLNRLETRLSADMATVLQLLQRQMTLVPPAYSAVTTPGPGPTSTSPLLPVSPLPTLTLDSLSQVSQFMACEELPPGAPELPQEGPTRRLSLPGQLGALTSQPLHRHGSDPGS
In the case of `COCCn1c(SCC(=O)N2CC(=O)Nc3ccccc32)nc2ccccc21`, the “hERG current change (%, negative = inhibition) at 10uM” value was -2.29%.
For `O=C(NCCc1ccccc1)C1CCN(S(=O)(=O)N2CCC3(CC2)OCCO3)CC1`, the “hERG current change (%, negative = inhibition) at 10uM” value is reported as -0.566%.
`COc1ccc(CN(C)C(=O)Cc2ccc(OC)c(S(=O)(=O)N3CCOCC3)c2)cc1`: the “hERG current change (%, negative = inhibition) at 10uM” value is listed as -20.4%.
In the case of `COc1cc(CNCCCN2CCOCC2)ccc1OCC(=O)Nc1cccc(C(F)(F)F)c1.Cl`, the “hERG current change (%, negative = inhibition) at 10uM” value is reported as -56.6%.
Consider `O=C(C1CCCCC1)N1CCN(S(=O)(=O)c2cccc([N+](=O)[O-])c2)CC1`, for which the “hERG current change (%, negative = inhibition) at 10uM” value is recorded as -13.1%.
Then `CN(Cc1nc2ccccc2[nH]1)Cc1nc(CC2CC2)no1`, with -14.5%; and `COc1ccc(N2CCN(Cc3nnc(-c4ccccc4)o3)CC2)cc1`, with -0.362%.
For `C=CCn1c(SCC(=O)Nc2cccc(C)c2)nnc1-c1cnccn1`, the “hERG current change (%, negative = inhibition) at 10uM” value is -71.9%.
On to `COc1ccc(-c2ocnc2C(=O)NCc2nn(-c3ccccc3)nc2C)cc1`, for which the “hERG current change (%, negative = inhibition) at 10uM” value is 5.05%.
On to `COCCCNC(=O)/C=C/c1ccc(OCc2c(F)cccc2Cl)cc1`, for which the “hERG current change (%, negative = inhibition) at 10uM” value is recorded as -1.25%.
`Cc1ccc(N(C)S(=O)(=O)c2cccc(C(=O)NCC(c3ccco3)N3CCCC3)c2)cc1` (stereo not drawn): the “hERG current change (%, negative = inhibition) at 10uM” value is on record as -62.5%.
With `Cn1c(CNC(=O)c2cccs2)nnc1SCC(=O)Nc1ccc(Cl)cc1`, the “hERG current change (%, negative = inhibition) at 10uM” value is -35.4%.
As for `Cc1ccc(C(=O)c2c3ccc([N+](=O)[O-])cc3[n+]([O-])n2CCCC(N)=O)cc1`, the figure is -36.6%; as for `S=C(NCc1ccccc1)NCc1cccc(CNC(=S)NCc2ccccc2)c1`, 21.7%; as for `CC(C)OCCCn1c(=O)c2ccccc2n2c(CCC(=O)N3CCN(c4ccccn4)CC3)nnc12`, -71.1%.
In the case of `COC(=O)c1ccc2c(=O)n(Cc3ccc4c(c3)OCO4)c(SCC(=O)N3CCCC3)nc2c1`, the “hERG current change (%, negative = inhibition) at 10uM” value is listed as -52.4%.
As for `Cl.O=[N+]([O-])c1ccc(CN2CCN(c3ccc4ccccc4n3)CC2)cc1`, the figure is -12.1%; as for `N=c1sccn1CC(=O)Nc1cc(S(=O)(=O)N2CCCCC2)ccc1Cl`, -62.5%; as for `CC(Nc1nc(N2CCN(CCO)CC2)nc2ccccc12)c1ccccc1` (stereo not drawn), -60.9%.
As to `Cc1ccc(NC(=Nc2ccc(Br)cc2)N2CCOCC2)cc1C`, the “hERG current change (%, negative = inhibition) at 10uM” value is recorded as -63.8%.
Regarding `O=C(NC1CCCCCC1)c1cccnc1Sc1ccccc1`, the “hERG current change (%, negative = inhibition) at 10uM” value is -15.4%.
On to `CCOC(=O)c1[nH]c(C)c(C(=O)OCCOc2cccc(C)c2)c1C`, for which the “hERG current change (%, negative = inhibition) at 10uM” value is given as 5.99%.
Then `Cc1sc2ncnc(N3CCC(C(=O)NNC(=O)COc4ccccc4F)CC3)c2c1C`, with -57%; and `O=C(NCCc1cccs1)c1ccc(CS(=O)Cc2ccc(Cl)cc2)o1` (stereo not drawn), with -20.4%; and `CN(C)CCCN(Cc1ccccc1)C(=S)Nc1ccc(SC(F)F)cc1`, with -75.1%.
With `CCc1nnc(NC(=O)CSc2nnnn2-c2cccc(C(=O)OC)c2)s1`, the “hERG current change (%, negative = inhibition) at 10uM” value is recorded as 8.39%.
For `O=C(O)C1=C[C@@H](C2CCCCC2)C[C@@H](OCCCCO)O1`, the “hERG current change (%, negative = inhibition) at 10uM” value came to 9.42%.
As to `CCOC(=O)c1cnc2c(C)cccc2c1NCCCN1CCOCC1`, the “hERG current change (%, negative = inhibition) at 10uM” value is on record as -72.8%.
For the compound `Nc1nc(CN2CCN(c3ccc(F)cc3)CC2)nc(N2CCCc3ccccc32)n1`, the “hERG current change (%, negative = inhibition) at 10uM” value was -52.9%.
Then `O=C(NCc1ccccc1Cl)C1CCN(S(=O)(=O)N2CCCC2)CC1`, with 12.5%; and `Br.N=c1n(CC(=O)c2ccc([N+](=O)[O-])cc2)c2ccccc2n1Cc1ccccc1Cl`, with -23.6%.
With `COCCCn1c(=N)c(C(=O)NC2CCCCC2)cc2c(=O)n3ccccc3nc21`, the “hERG current change (%, negative = inhibition) at 10uM” value is recorded as -78.8%.
As for `O=C(Cc1cccs1)Nc1cc(S(=O)(=O)N2CCCCC2)ccc1Cl`, the figure is -0.378%; as for `CCCOc1ccc(C(=O)Nc2cccnc2)cc1`, 3.01%.
Take `COc1cc2c(cc1OC)C(C)N(CCc1ccc(Cl)cc1)CC2.O=C(O)/C=C\C(=O)O` (stereo not drawn): the “hERG current change (%, negative = inhibition) at 10uM” value is -70.2%.
`Cc1cccnc1NC(=O)c1ccc(Cl)c(S(=O)(=O)N2CCCC2)c1`: the “hERG current change (%, negative = inhibition) at 10uM” value is given as -9.58%.
As for `CCOc1ccc(C2C(C#N)=C(N)N3C(=C2C#N)Sc2ccccc23)cc1` (stereo not drawn), the figure is 9.5%.
Consider `Fc1ccc(N/N=C(/c2ccccc2)c2ccccn2)cc1`, for which the “hERG current change (%, negative = inhibition) at 10uM” value is on record as -12.5%.
In the case of `OCC1CCCN1C(=S)Nc1ccccc1` (stereo not drawn), the “hERG current change (%, negative = inhibition) at 10uM” value is listed as 3.84%.
For the compound `COc1ccc(N2CCN(S(=O)(=O)/C=C/c3ccccc3)CC2)cc1`, the “hERG current change (%, negative = inhibition) at 10uM” value turned out to be 1.54%.
`O=C(CN1CCN(c2ccc(F)cc2)CC1)Nc1ccc2c(c1)OCCO2`: the “hERG current change (%, negative = inhibition) at 10uM” value stood at 4%.
Turning to `COc1ccccc1CC(=O)N1CCOCC1`, the “hERG current change (%, negative = inhibition) at 10uM” value was 21%.
For `CCOc1ccc(/C=C(\C#N)C(=O)NCC2CCCO2)cc1OCC` (stereo not drawn), the “hERG current change (%, negative = inhibition) at 10uM” value was -5.95%.
For the compound `CCCc1cc(=O)[nH]c(SC/C=C/c2ccccc2)n1`, the “hERG current change (%, negative = inhibition) at 10uM” value was found to be 9.33%.
As for `CC1CC(C)CN(C(=O)c2cc(-c3ccncc3)nc3ccccc23)C1` (stereo not drawn), the figure is -35.5%; as for `CCOc1ccc(CN2CCN(C(=O)Cc3ccccc3)CC2)cc1.O=C(O)C(=O)O`, -44.1%; as for `Cc1ccc(N(C(=O)CNC(=O)c2ccco2)C(C(=O)NC2CCCC2)c2cccnc2)c(C)c1` (stereo not drawn), 10.1%.
For the compound `CC(=O)Nc1ccc(NC(=O)c2sc(-c3ccccc3)nc2C)cc1`, the “hERG current change (%, negative = inhibition) at 10uM” value is on record as 10.6%.
Then `CCOC(=O)c1cc(C)n(S(=O)(=O)c2ccc(C)cc2)c1C`, with -2.18%; and `CC(C)C(NC(=O)C1CCCCC1)C(=O)NCc1ccccn1` (stereo not drawn), with 9.17%.
Regarding `CNC(=O)Oc1ccc2c(c1)C(=O)c1ccccc1CO2`, the “hERG current change (%, negative = inhibition) at 10uM” value was 6.76%.
In the case of `Cn1c(=NC(=O)CS(=O)(=O)c2ccccc2)sc2cc([N+](=O)[O-])ccc21`, the “hERG current change (%, negative = inhibition) at 10uM” value is recorded as -36.5%.
`O=C(COc1ccc(S(=O)(=O)N2CCOCC2)cc1)Nc1ccc(Cl)c(C(F)(F)F)c1`: the “hERG current change (%, negative = inhibition) at 10uM” value is recorded as -13.1%.
For the compound `CCOC(=O)n1c(=O)n(Cc2ccc(Cl)cc2Cl)c2ccccc21`, the “hERG current change (%, negative = inhibition) at 10uM” value was -3.22%.
On to `COc1cc2cc(CCCOC(=O)c3ccc(F)cc3)oc(=O)c2cc1OC`, for which the “hERG current change (%, negative = inhibition) at 10uM” value is on record as -29.5%.
With `Cc1ccc(S(=O)(=O)Nc2c(NC3CCCCC3)c3ccccc3oc2=O)cc1C`, the “hERG current change (%, negative = inhibition) at 10uM” value is given as 2.53%.
On to `Cc1noc(C)c1COC(=O)/C=C/c1ccc(Cl)cc1`, for which the “hERG current change (%, negative = inhibition) at 10uM” value was determined as 0.131%.
Take `O=C(O)CCCn1cc(NC(=O)COc2ccc(F)cc2)cn1`: the “hERG current change (%, negative = inhibition) at 10uM” value was determined as 16.5%.
For the compound `NC(=O)c1nn(-c2ccccc2)nc1N`, the “hERG current change (%, negative = inhibition) at 10uM” value is 0.947%.
Turning to `CCOc1ccc(C(=O)N[C@H](C(=O)O)C(C)C)cc1`, the “hERG current change (%, negative = inhibition) at 10uM” value is on record as 7.22%.
Regarding `COc1ccc(NS(=O)(=O)c2cccc(C(=O)N(C)Cc3ccc(SC)cc3)c2)cc1`, the “hERG current change (%, negative = inhibition) at 10uM” value came out at -9.93%.
With `C=CCn1c(=O)c2c(nc3n2CCN3c2cccc(Cl)c2C)n(C)c1=O`, the “hERG current change (%, negative = inhibition) at 10uM” value is listed as -15%.
As for `COc1ccccc1C(=O)Nc1ccc(OC(C)C(=O)N2CCOCC2)cc1` (stereo not drawn), the “hERG current change (%, negative = inhibition) at 10uM” value is on record as 1.1%.
Regarding `Cc1cccc(C(=O)N2CCCC(CCC(=O)N3CCN(c4ccccn4)CC3)C2)c1C` (stereo not drawn), the “hERG current change (%, negative = inhibition) at 10uM” value is recorded as -17.3%.
With `COc1ccccc1Oc1ccc(S(=O)(=O)N2CCCCC2)cc1NC(=O)CCNC(C)=O`, the “hERG current change (%, negative = inhibition) at 10uM” value was -55.1%.
With `COc1ccccc1N(CC(O)CN1CCCC1)S(=O)(=O)c1ccccc1` (stereo not drawn), the “hERG current change (%, negative = inhibition) at 10uM” value is reported as -4.48%.
Consider `CC1=CC(C/C(C)=C/COc2ccc3ccc(=O)oc3c2)OC1=O` (stereo not drawn), for which the “hERG current change (%, negative = inhibition) at 10uM” value is 2.36%.
As for `O=C(CN1CCN(c2ccccc2)CC1)N1CCc2[nH]c3ccccc3c2C1`, the “hERG current change (%, negative = inhibition) at 10uM” value is -26.9%.
In the case of `CCOc1ccc(-c2nc(C#N)c(N3CCN(C)CC3)o2)cc1`, the “hERG current change (%, negative = inhibition) at 10uM” value is -32.5%.
For the compound `Cc1ccc(-n2cc(CN3CCNC(=O)CC3)c(-c3ccc(F)cc3)n2)cc1`, the “hERG current change (%, negative = inhibition) at 10uM” value came out at -35.4%.
Take `O=C(Cc1ccccc1)N1CCN(S(=O)(=O)c2cccc([N+](=O)[O-])c2)CC1`: the “hERG current change (%, negative = inhibition) at 10uM” value came to -22.2%.
As to `CCCn1c(SCC(=O)Nc2nccs2)nnc1-c1cccnc1`, the “hERG current change (%, negative = inhibition) at 10uM” value is -0.265%.
Then `c1ccc2c(CNC3CCCCCC3)c[nH]c2c1`, with -20.8%; and `C=CCSc1nnc2nc3[nH]c4c(C)cccc4c3nn12`, with 4.32%.
For `Cc1ccc(C(=O)N2CCCCC2)cc1S(=O)(=O)N1CCOCC1`, the “hERG current change (%, negative = inhibition) at 10uM” value was found to be 22%.
For the compound `O=C(Cc1ccc(F)cc1)N1CCN(c2ccc(F)cc2)CC1`, the “hERG current change (%, negative = inhibition) at 10uM” value turned out to be 0.483%.
As for `Cc1ccc(S(=O)(=O)N2CCCCC2)cc1NC(=O)Cn1c(=O)cnc2ccccc21`, the figure is 9.61%.
For `CC(C)NCc1cccc([N+](=O)[O-])c1.O=C(O)C(=O)O`, the “hERG current change (%, negative = inhibition) at 10uM” value is given as 3.39%.
In the case of `CCCN(C(=O)CSc1nnc(-c2ccoc2C)n1N)C1CCS(=O)(=O)C1` (stereo not drawn), the “hERG current change (%, negative = inhibition) at 10uM” value is 5.3%.
Take `NC(=O)C1CCN(CC(=O)Nc2cccnc2Cl)CC1`: the “hERG current change (%, negative = inhibition) at 10uM” value is on record as 19.4%.
Take `COc1ccc(C(=O)Nc2nc3c(s2)CCCC3)cc1S(=O)(=O)N1CCCc2ccccc21`: the “hERG current change (%, negative = inhibition) at 10uM” value worked out at -2.36%.
Then `CC(/C=C1\SC(=Nc2cccnc2)NC1=O)=C\c1ccccc1`, with 8.95%; and `COc1ccccc1N1CCN(Cc2cccc(OC)c2OC)CC1`, with -12.5%; and `CC(=O)Nc1ccc(S(=O)(=O)NC(C)C(=O)NCCc2ccc(F)cc2)cc1` (stereo not drawn), with 11.3%.
